KB-3-1 tox: KB-3-1 parental cell cytotoxicity; KB-3-1 viability, CellTiter-Glo ATP luminescence, 72 h; Potency, µM (series often up to 46.1 µM), usual class: cytotoxic; 1.4% of 400,000 active; further: on the % scale 0 is the no-effect control and ±100 the full control effect; nearly all actives have a fitted effect of over 60% in size
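KB-3-1 cells, DMEM (no phenol red) + 10% FBS; compound by pin transfer, 72 h, 37 °C. Readout: CellTiter-Glo luminescence after 10 min. Data normalized, curve-fitted.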
KB-V1 cytotox: kills drug-selected multidrug resistant KB-V1 cells; KB-V1 MDR cells viability, CellTiter-Glo, 72 h; Potency, µM (top dose mostly 46.1 µM), usual class: cytotoxic; 3.4% of 400,000 active; AID 1347076; further: on the % scale 0 is the no-effect control and ±100 the full control effect; nearly all actives have a fitted effect of over 60% in size
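KB-V1 cells (P-gp-expressing MDR subline of KB-3-1) in phenol-red-free DMEM with 10% FBS were exposed to library compounds over a concentration series for 72 h at 37 degrees C. Viability read by CellTiter-Glo luminescence; concentration-effect curves fitted after normalization.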
MCF10A rereplic: inducers of DNA re-replication in MCF 10A breast cells; MCF 10A DNA re-replication, Hoechst nuclear intensity, 48 h; Potency, µM (series often up to 46.1 µM), for inactives: at the highest dose activity, positive = re-replication, actives largely listed as activators; 2.9% of 350,000 active; further: % of control where 0% means no effect; nearly all actives have a fitted effect of over 50% in size
SW480 rereplic: DNA re-replication induction in SW480 cells; SW480 DNA re-replication, Hoechst DNA content imaging, 48 h; Potency, µM (series often up to 46.1 µM), without a hit: top-dose re-replication activation, usual class: activators; 1.8% of 340,000 active; further: % of control where 0% means no effect; nearly all actives have a fitted effect of over 55% in size
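Cells (250 per well) received 23 nL compound or DMSO by pin tool and were kept 48 hr at 37 C, 5% CO2. Nuclei were then stained with Hoechst for 40 min and scanned for DNA content.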
VP16 counter: Gal4-VP16 reporter inhibition counter-screen; Potency, µM (highest dose often 53.6 µM), inactives show top-dose activity, negative = inhibition, most hits filed as inhibitors; 3.5% of 310,000 active; Drosophila S2 Gal4-VP16 UAS-luciferase, luminescence, 20 h; AID 2546;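 further: Gal4-VP16 expression switched on by copper sulfate through the metallothionein promoter; on the % scale 0 is the no-effect control and ±100 the full control effect; nearly all actives have a fitted effect of over 50% in size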
RORgamma inh: ROR gamma (mouse) transcription inhibition. AID 2551. Potency, µM (highest dose often 53.6 µM), for the others: top-dose activity change, negative = inhibition, usual class: inhibitors. Drosophila S2 Gal4-RORgamma UAS-luciferase reporter, 20 h. 5.4% of 310,000 active. P51450; further: on the % scale 0 is the no-effect control and ±100 the full control effect; nearly all actives have a fitted effect of over 60% in size
Target sequence (P51450 whole entry, looked up, the tested form may be a part): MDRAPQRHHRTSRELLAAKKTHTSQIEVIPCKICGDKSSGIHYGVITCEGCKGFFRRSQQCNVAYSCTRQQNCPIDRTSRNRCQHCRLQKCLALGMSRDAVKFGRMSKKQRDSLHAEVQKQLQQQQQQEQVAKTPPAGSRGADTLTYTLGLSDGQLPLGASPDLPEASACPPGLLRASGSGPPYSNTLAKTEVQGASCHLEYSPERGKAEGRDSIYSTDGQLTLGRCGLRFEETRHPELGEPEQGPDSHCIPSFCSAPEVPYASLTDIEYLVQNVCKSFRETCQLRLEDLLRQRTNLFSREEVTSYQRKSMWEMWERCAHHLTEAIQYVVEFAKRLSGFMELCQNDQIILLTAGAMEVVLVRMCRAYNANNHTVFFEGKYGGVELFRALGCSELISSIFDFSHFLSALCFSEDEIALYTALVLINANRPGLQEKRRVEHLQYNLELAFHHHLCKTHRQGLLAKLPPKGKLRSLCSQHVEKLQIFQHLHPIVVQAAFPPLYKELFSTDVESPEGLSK
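Using a luciferase readout, inhibitors were identified by reduced reporter activity in Drosophila cells coexpressing a copper-inducible Gal4–ROR gamma fusion and UAS-driven Photinus luciferase, incubated 20 hr after 700 uM copper sulfate.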
* = called active by the depositor; [ ] = remark or other dose. The list is not random: actives were taken first. Their share in the collection is about 10%. The call rests on the fitted dose curve; in most records, active means well fitted curve in the direction sought with a large enough effect; inconclusive means small, poorly fitted or top-dose-only effect, or another doubt; inactive means no such curve, though single readings can be large; an effect the other way counts as inactive or inconclusive. Potency means the concentration at half of the fitted maximal effect.

For Cc1ccc(C(=O)Nc2ncc([N+](=O)[O-])s2)cc1 the results were KB-3-1 tox inconclusive, KB-V1 cytotox inactive, MCF10A rereplic -6%, SW480 rereplic -7%, VP16 counter 2µM* and RORgamma inh 0.89µM*.
C[C@@H](NC(=O)c1nc[nH]c1C(=O)N[C@H](C)c1ccccc1)c1ccccc1 was read as KB-3-1 tox inactive, KB-V1 cytotox inactive, MCF10A rereplic 0% and SW480 rereplic -1%.
For CCOc1ccc(Cn2c3ccc(OC)cc3c3nc4ccccc4nc32)cc1 the results were KB-3-1 tox inconclusive, KB-V1 cytotox inactive, MCF10A rereplic 5.8µM*, SW480 rereplic -4%, VP16 counter 1% and RORgamma inh -16%.
`COc1ccc(NC(=S)NCc2ccccc2Cl)c(OC)c1` gave KB-3-1 tox inactive, KB-V1 cytotox inconclusive, MCF10A rereplic 7%, SW480 rereplic -4%, VP16 counter 7.1µM* and RORgamma inh 13µM*.
For CCCOc1ccc(/C=N/NC(=O)CSCc2ccc([N+](=O)[O-])cc2)cc1OCC the results were KB-3-1 tox inactive, KB-V1 cytotox 16µM*, MCF10A rereplic 0%, SW480 rereplic -3%, VP16 counter -6% and RORgamma inh -8%.
Cc1[nH]c2ccccc2c1SCC(=O)N1CCCCC1 was read as KB-3-1 tox inactive, KB-V1 cytotox inactive, MCF10A rereplic 5.8µM*, SW480 rereplic 15%, VP16 counter inconclusive and RORgamma inh 9%.
`C1COCCNCCOCCOCCN1` gave KB-3-1 tox inactive, KB-V1 cytotox inactive, MCF10A rereplic -2%, SW480 rereplic -1%[9.22 µM], VP16 counter -3% and RORgamma inh 8%.
`O=C(CCN1C(=O)c2ccccc2C1=O)NC(=S)Nc1ccccc1Cl` gave KB-3-1 tox inactive, KB-V1 cytotox inactive, MCF10A rereplic -48%, SW480 rereplic 10%, VP16 counter inconclusive and RORgamma inh inconclusive.
Cc1ccc(NC(=O)CSc2n[nH]c(-c3ccccn3)n2)cc1 was read as KB-3-1 tox inconclusive, KB-V1 cytotox inactive, MCF10A rereplic inconclusive, SW480 rereplic 5.2µM*, VP16 counter 5.6µM* and RORgamma inh 4.5µM*.
CN(CC(=O)Nc1ccc(F)cc1)C(=O)CCc1nc2sc3c(c2c(=O)[nH]1)CCCC3 was read as KB-3-1 tox inactive, KB-V1 cytotox inactive, MCF10A rereplic 22% and SW480 rereplic inconclusive.
COc1ccc(-c2cc([C@H]3[C@H]4C=CC[C@@H](C)[C@@H]4C(=O)N3Cc3ccccc3)ccc2F)cc1 was read as KB-3-1 tox 16µM*, KB-V1 cytotox inconclusive, MCF10A rereplic inconclusive, SW480 rereplic -8%[9.22 µM], VP16 counter 3% and RORgamma inh -16%.
`COc1cc(/C=N/n2c(-c3ccccc3)n[nH]c2=S)ccc1O` gave KB-3-1 tox inactive, KB-V1 cytotox inactive, MCF10A rereplic -1%, SW480 rereplic -14%, VP16 counter 1% and RORgamma inh 2%.
Screening COC(=O)[C@@]1(Cc2ccccc2)[C@H]2c3cc(C(=O)N(C)C)n(Cc4nc5ccccc5[nH]4)c3C[C@H]2CN1C(=O)c1ccccc1 returned VP16 counter 3% and RORgamma inh -14%.
Screening CCOC(=O)N1CCN(S(=O)(=O)c2ccc3c(c2)oc(=O)n3C)CC1 returned KB-3-1 tox inactive, KB-V1 cytotox 23µM*, MCF10A rereplic 2%, SW480 rereplic -2%, VP16 counter 12% and RORgamma inh 17%.
For c1ccc(-c2csc3ncnc(NCC4COc5ccccc5O4)c23)cc1 (centres undefined) the results were KB-3-1 tox 1.6µM*, KB-V1 cytotox 23µM*, MCF10A rereplic 26µM*, SW480 rereplic 2%, VP16 counter 0.89µM* and RORgamma inh 7.1µM*.
For C=CCOC(=O)/C=C/C(=O)NC(N)=O the results were KB-3-1 tox inactive, KB-V1 cytotox inactive, MCF10A rereplic inconclusive, SW480 rereplic -4%, VP16 counter inconclusive and RORgamma inh 20µM*.
`CCNc1nc(NCC)nc(N/N=C/c2ccc(Br)cc2)n1` gave KB-3-1 tox inactive, KB-V1 cytotox inconclusive, MCF10A rereplic 13%, SW480 rereplic -8%, VP16 counter -16% and RORgamma inh 18µM*.
Cc1cccc(NC(=S)NC2CC3CCCC(C2)N3Cc2cccs2)c1 (centres undefined) was read as KB-3-1 tox inactive, KB-V1 cytotox inactive, MCF10A rereplic 9%, SW480 rereplic 22%, VP16 counter inconclusive and RORgamma inh 5µM*.
For C#Cc1cccc(Nc2nc(NCc3ccccc3)nc3ccsc23)c1 the results were KB-3-1 tox inactive and KB-V1 cytotox inconclusive.
For Cc1ccc(-c2cc(C(=O)NCCCn3ccnc3)c3cc(Br)ccc3n2)o1 the results were KB-3-1 tox inactive, KB-V1 cytotox 21µM*, MCF10A rereplic 8%, SW480 rereplic inconclusive, VP16 counter 1% and RORgamma inh -2%.
For CCNC(=S)NNC(=O)c1cccs1 the results were KB-3-1 tox inactive, KB-V1 cytotox inactive, MCF10A rereplic -5%, SW480 rereplic -5%, VP16 counter -13% and RORgamma inh 11µM*.
`Cc1cnc(CNc2ncncc2-c2ccoc2)cn1` gave VP16 counter 3% and RORgamma inh 4%.
Screening COc1cccc(CCNC(=O)c2cnc3sc(N4CCOCC4)nn3c2=O)c1 returned KB-3-1 tox inactive and KB-V1 cytotox inactive.
COc1cc(/C=N\Nc2ccc([N+](=O)[O-])cc2)ccc1OCC(=O)Nc1ccc(C)c(C)c1 was read as KB-3-1 tox inconclusive, KB-V1 cytotox inactive, MCF10A rereplic 5.8µM*, SW480 rereplic 21µM*, VP16 counter -26% and RORgamma inh inconclusive.
For N#Cc1ccc(/C=N/NC(=S)Nc2ccc(S(=O)(=O)N3CCOCC3)cc2)cc1 the results were KB-3-1 tox inactive, KB-V1 cytotox inactive, MCF10A rereplic -1%, SW480 rereplic 4%, VP16 counter inconclusive and RORgamma inh 1.8µM*.
